Experimental data taken from PubChem BioAssay (Tox21).
Inconclusive results are not listed. Calls of active or inactive are those of the source. Unless noted, calls come from the whole dose curve; as a rule, active = well fitted curve in the direction sought with a large enough effect in the repeat runs; inconclusive = weak or mixed curves; inactive = no such curve, though single readings can be large; an effect the other way counts as inactive or inconclusive.

Columns and labels:
[1] = qHTS assay to identify small molecule agonists of the peroxisome proliferator-activated receptor delta (PPARd) signaling pathway - cell viability counter screen (AID 743211); note: nearly all actives have a fitted effect of over 55% in size
Outline: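 Viability was measured as CellTiter-Glo luminescence (30 min, room temperature) in the same wells as the beta-lactamase readout. GeneBLAzer PPARd UAS-bla HEK293H cells received compound after 5 h plating and were incubated 17 h at 37 C.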

[2] = target: Peroxisome proliferator-activated receptor delta (Homo sapiens) (UniProt Q03181); test: qHTS assay to identify small molecule agonists of the peroxisome proliferator-activated receptor delta (PPARd) signaling pathway (AID 743212; calls by dose curve)
Chain of Peroxisome proliferator-activated receptor delta (Homo sapiens) (Q03181 whole entry, looked up): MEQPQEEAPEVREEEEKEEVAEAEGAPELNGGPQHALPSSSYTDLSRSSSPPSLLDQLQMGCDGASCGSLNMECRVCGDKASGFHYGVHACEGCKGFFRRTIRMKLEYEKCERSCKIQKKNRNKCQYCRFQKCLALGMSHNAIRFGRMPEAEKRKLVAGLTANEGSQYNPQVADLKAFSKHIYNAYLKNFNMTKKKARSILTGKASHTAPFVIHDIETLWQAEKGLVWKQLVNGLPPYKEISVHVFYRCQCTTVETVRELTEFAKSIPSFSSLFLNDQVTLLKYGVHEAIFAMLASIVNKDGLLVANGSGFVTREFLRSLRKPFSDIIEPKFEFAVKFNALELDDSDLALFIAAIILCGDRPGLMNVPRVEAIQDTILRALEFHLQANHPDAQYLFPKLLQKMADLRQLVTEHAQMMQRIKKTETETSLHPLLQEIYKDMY
Outline: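 HEK293H PPARd-bla cells; 5 h preincubation 37 C/5% CO2; compound (DMSO) 37 C; LiveBLAzer B/G FRET substrate 2 h RT; fluorescence intensity.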

[3] = qHTS assay to identify small molecule antagonists of the peroxisome proliferator-activated receptor delta (PPARd) signaling pathway - cell viability counter screen (AID 743213); note: nearly all actives have a fitted effect of over 50% in size
Outline: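 Cytotoxicity counter screen: CellTiter-Glo luminescence read 30 min after addition, in the same wells as the reporter assay. There, PPARd UAS-bla HEK293H cells (3000/well) were treated 17 h at 37 C with compound and 300 nM L165041.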

[4] = target: Bile acid receptor (Homo sapiens) (UniProt Q96RI1); test: qHTS assay to identify small molecule antagonists of the farnesoid-X-receptor (FXR) signaling pathway (AID 743217; active = well fitted inhibition curve with a large enough effect in the signal ratio in the repeat runs, not every such curve was filed as active; the % refers to the signal ratio)
Chain of Bile acid receptor (Homo sapiens) (Q96RI1 whole entry, looked up): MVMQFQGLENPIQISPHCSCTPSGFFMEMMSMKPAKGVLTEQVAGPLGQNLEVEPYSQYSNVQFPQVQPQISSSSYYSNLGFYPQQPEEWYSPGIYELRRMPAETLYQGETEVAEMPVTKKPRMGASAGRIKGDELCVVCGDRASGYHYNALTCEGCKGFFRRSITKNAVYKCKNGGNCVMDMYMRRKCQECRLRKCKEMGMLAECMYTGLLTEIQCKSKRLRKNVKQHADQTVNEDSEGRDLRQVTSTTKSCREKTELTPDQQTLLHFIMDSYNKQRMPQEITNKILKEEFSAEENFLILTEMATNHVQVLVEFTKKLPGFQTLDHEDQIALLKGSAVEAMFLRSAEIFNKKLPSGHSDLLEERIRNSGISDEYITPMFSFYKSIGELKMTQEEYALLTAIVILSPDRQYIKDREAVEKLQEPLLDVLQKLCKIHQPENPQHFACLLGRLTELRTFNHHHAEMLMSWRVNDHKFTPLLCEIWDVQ
Outline: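 Antagonist mode against 50 uM (final) chenodeoxycholic acid stimulation in FXR-bla HEK 293T cells, 16 h at 37 °C. Inhibition detected as reduced beta-lactamase activity via LiveBLAzer B/G FRET fluorescence after 2 h at room temperature.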

[5] = qHTS assay to identify small molecule agonists of the farnesoid-X-receptor (FXR) signaling pathway - cell viability counter screen (AID 743218); note: nearly all actives have a fitted effect of over 45% in size
Outline: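 Cytotoxicity counter-screen run in parallel, same wells: FXR-UAS-bla HEK 293T cells dosed 16 h at 37 C, viability read by CellTiter-Glo luminescence after 30 min at room temperature.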

[6] = target: Bile acid receptor (Homo sapiens) (UniProt Q96RI1); test: qHTS assay to identify small molecule agonists of the farnesoid-X-receptor (FXR) signaling pathway (AID 743220; active = well fitted activation curve with a large enough effect in the signal ratio in the repeat runs, not every such curve was filed as active; the % refers to the signal ratio)
Outline: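 Beta-lactamase reporter under UAS control in GeneBLAzer FXR HEK 293T cells (5000/well) measured with LiveBLAzer FRET substrate after 2 h at room temperature. Compound exposure lasted 16 h at 37C.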

[7] = target: Vitamin D3 receptor (Homo sapiens) (UniProt P11473); test: qHTS assay to identify small molecule antagonists of the vitamin D receptor (VDR) signaling pathway (AID 743223; active = well fitted inhibition curve with a large enough effect in the signal ratio in the repeat runs, not every such curve was filed as active; the % refers to the signal ratio)
Chain of Vitamin D3 receptor (Homo sapiens) (P11473 whole entry, looked up): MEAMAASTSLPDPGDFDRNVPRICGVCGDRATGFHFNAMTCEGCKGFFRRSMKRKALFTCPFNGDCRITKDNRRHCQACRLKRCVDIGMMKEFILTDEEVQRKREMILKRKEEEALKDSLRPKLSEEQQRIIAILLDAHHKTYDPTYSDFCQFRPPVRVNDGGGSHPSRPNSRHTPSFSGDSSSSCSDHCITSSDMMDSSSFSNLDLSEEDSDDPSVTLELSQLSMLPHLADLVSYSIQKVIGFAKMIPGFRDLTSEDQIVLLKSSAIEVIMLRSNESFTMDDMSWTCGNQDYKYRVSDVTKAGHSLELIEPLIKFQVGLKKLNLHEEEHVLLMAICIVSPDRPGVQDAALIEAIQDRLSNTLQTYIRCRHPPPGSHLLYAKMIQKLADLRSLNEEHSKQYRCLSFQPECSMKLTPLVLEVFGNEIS
Outline: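 Antagonist mode: compound added to VDR-bla cells alongside agonist 1alpha,25-dihydroxyvitamin D3 (3 nM final), incubation 16 h at 37C. Read-out is LiveBLAzer FRET fluorescence, 2 h at room temperature.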

[8] = qHTS assay to identify small molecule agonists of the vitamin D receptor (VDR) signaling pathway - cell viability counter screen (AID 743224); note: series mostly up to about 63 µM; nearly all actives have a fitted effect of over 50% in size
Outline: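 Viability is measured in the same wells as the VDR-bla reporter assay: after 16 h compound treatment and 2 h substrate loading, CellTiter-Glo is added and luminescence read 30 min later.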

[9] = qHTS assay to identify small molecule antagonists of the vitamin D receptor (VDR) signaling pathway - cell viability counter screen (AID 743225); note: nearly all actives have a fitted effect of over 50% in size
Outline: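 Cytotoxicity counter screen read by CellTiter-Glo luminescence (30 min, room temperature) in the same wells as the VDR-bla antagonist readout. HEK 293T VDR-UAS-bla cells had 16 h at 37C with compound and 3 nM (final) 1-alpha,25-dihydroxyvitamin D3, then 2 h with FRET substrate.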

[10] = qHTS assay to identify small molecule agonists of the NFkB signaling pathway - cell viability counter screen (AID 1159515; calls by dose curve; note: series mostly up to about 61 µM; nearly all actives have a fitted effect of over 55% in size)
Outline: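 Multiplexed viability readout: after the 5 hr compound exposure and 1.5 hr FRET substrate step, CellTiter-Glo reagent went into the same NFkB-bla ME-180 wells; ATP luminescence was measured after 30 min at room temperature.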

[11] = qHTS assay to identify small molecule agonists of the endoplasmic reticulum stress response signaling pathway (AID 1159516; active = well fitted activation curve with a large enough effect in the signal ratio in the repeat runs, not every such curve was filed as active; the % refers to the signal ratio)
Outline: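 Tox21 10K library screened in quantitative HTS format on ESRE-bla HeLa cells, a beta-lactamase reporter under ER stress response element control; 5 hr treatment, FRET read.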

[12] = qHTS assay to identify small molecule agonists of the endoplasmic reticulum stress response signaling pathway - cell viability counter screen (AID 1159517; calls by dose curve; note: series mostly up to about 61 µM; nearly all actives have a fitted effect of over 50% in size)
Outline: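 HeLa cells carrying an ESRE-driven beta-lactamase reporter receive compound for 5 hr at 37 C. Cell viability is then gauged with CellTiter-Glo by luminescence, 30 min at room temperature.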

[13] = qHTS assay to identify small molecule antagonists of the retinoid-related orphan receptor gamma (ROR-gamma) signaling pathway - cell viability counter screen (AID 1159520); note: nearly all actives have a fitted effect of over 50% in size
Outline: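 Cytotoxicity was read from cellular ATP (CellTiter-Glo luminescence) after 16 hr at 37 C with 1 uM doxycycline induction. The inducer was added 2 hr after compound transfer to Tet-on ROR gamma CHO cells.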

[14] = target: Nuclear receptor ROR-gamma (Homo sapiens) (UniProt P51449); test: qHTS assay to identify small molecule antagonists of the retinoid-related orphan receptor gamma (ROR-gamma) signaling pathway (AID 1159521)
Outline: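 Antagonist read-out: drop in luminescence (ONE-Glo) from an RORE-LUC reporter in CHO cells with doxycycline-inducible ROR-gamma; 2 hr compound pretreatment, 1 uM doxycycline, 16 hr incubation at 37 C.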

[15] = qHTS assay to identify small molecule agonists of the AP-1 signaling pathway - cell viability counter screen (AID 1159525; calls by dose curve; note: nearly all actives have a fitted effect of over 55% in size)
Outline: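 Luminescent ATP readout (Cell Titer Glo, 30 min RT), normalised to DMSO and tetra n-octyl ammonium bromide controls. Cells were ME-180 AP-1-bla in 0.5% dialyzed FBS Opti-MEM, with a 5 h, 37 °C compound exposure.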

[16] = qHTS assay to identify small molecule agonists of the AP-1 signaling pathway (AID 1159526; calls by dose curve)
[17] = target: Peroxisome proliferator-activated receptor delta (Homo sapiens) (UniProt Q03181); test: qHTS assay to identify small molecule antagonists of the peroxisome proliferator-activated receptor delta (PPARd) signaling pathway (AID 743215; active = well fitted inhibition curve with a large enough effect in the signal ratio in the repeat runs, not every such curve was filed as active; the % refers to the signal ratio;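 note: cells stimulated with agonist L165041 at 300 nM final during compound exposure; series mostly up to about 62 µM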)
Outline: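 Inhibition of L165041-driven (300 nM final) PPARd signaling is scored in HEK293H UAS-bla cells. Exposure lasts 17 h at 37 C; beta-lactamase activity is then read by FRET substrate fluorescence after 2 h at room temperature.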

[18] = qHTS assay to identify small molecule antagonists of the farnesoid-X-receptor (FXR) signaling pathway - cell viability counter screen (AID 743221; active = well fitted cell-killing curve with a large enough effect in the repeat runs, not every such curve was filed as active; note: nearly all actives have a fitted effect of over 50% in size)
Outline: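 Cytotoxicity counter screen run in the FXR-bla reporter wells: HEK 293T cells exposed to compound with 50 uM (final) chenodeoxycholic acid for 16 h, 37 C, then viability measured by CellTiter-Glo luminescence after 30 min, room temperature.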

[19] = target: Vitamin D3 receptor (Homo sapiens) (UniProt P11473); test: qHTS assay to identify small molecule agonists of the vitamin D receptor (VDR) signaling pathway (AID 743222; calls by dose curve)
Outline: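 Quantitative HTS agonist-mode screen: compounds in DMSO were pin-transferred onto VDR-bla cells and incubated 16 h at 37C, 5% CO2. Reporter activity was detected with LiveBLAzer B/G FRET substrate after 2 h at room temperature.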

Measured: Potency

OCCC1CCCCN1 (stereo not drawn)
inactive: [1] | [2] | [3] | [4] | [5] | [6] | [7] | [8] | [9] | [10] | [11] | [12] | [13] | [14] | [15] | [16]

CCC(=O)OC(C)(C)C1CC=C(C)CC1 (stereo not drawn)
inactive: [1] | [2] | [3] | [17] | [4] | [6] | [18] | [8] | [10] | [11] | [12] | [13] | [14] | [15] | [16]

FC(F)(F)C(F)(F)C(F)(F)C(F)(F)C(F)(F)C(F)(F)CCI
inactive: [1] | [2] | [3] | [5] | [6] | [18] | [19] | [7] | [8] | [9] | [10] | [11] | [12] | [13] | [14] | [15] | [16]

CCC(C)N(C)C(=O)c1cc2ccccc2c(-c2ccccc2Cl)n1 (stereo not drawn)
inactive: [1] | [2] | [3] | [17] | [5] | [18] | [8] | [9] | [10] | [11] | [12] | [13] | [14] | [15] | [16]

CCOC(=O)CC(C)C
inactive: [1] | [2] | [3] | [5] | [18] | [19] | [8] | [9] | [10] | [11] | [12] | [13] | [14] | [15] | [16]

Nc1ccc(C(=O)N2CC3CC(CN(Cc4ccccc4)C3)C2)cc1
inactive: [1] | [2] | [3] | [4] | [5] | [6] | [18] | [19] | [8] | [9] | [10] | [11] | [12] | [13] | [14] | [15] | [16]

CC(C)(C)c1ccc(S)cc1
inactive: [1] | [2] | [3] | [17] | [5] | [18] | [19] | [7] | [8] | [9] | [10] | [11] | [12] | [13] | [14] | [15] | [16]

N#CCCNCCC#N
inactive: [1] | [2] | [3] | [17] | [5] | [18] | [19] | [8] | [9] | [10] | [11] | [12] | [13] | [14] | [15] | [16]
